Source: PubChem BioAssay AID1159580 (chemical genetic matrix, 2015)
Out of some 5,500 compounds screened, about 2,000 (36%) were called active. About 18% were inconclusive and are not listed. Rule as the data show it: active = normalized growth mostly below about 0.91 (no sharp cut-off); inconclusive = no clear call, values can overlap the other calls; inactive = mostly above about 0.92. This is one part of the list.

Assay: chemical genetic growth profiling, strain panel (AID 1159580);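 also: tested at 20 µM; growth read once vehicle control cultures reached saturation at 30 °C; 1 = growth at the plate median or of vehicle wells; lower values mean less growth of the strain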
Settings: growth OD

Measured: normalized growth

Cc1cc(=O)n2[nH]cnc2n1
inactive: S. cerevisiae deletion strains, locus YAL013W, strain DEP1, hits give low values 1.05 | S. cerevisiae deletion strains, locus YBR229C, strain ROT2, hits give low values 1.01 | S. cerevisiae deletion strains, locus YDL101C, strain DUN1, hits give low values 1.06 | S. cerevisiae deletion strains, locus YDL134C, strain PPH21, hits give low values 0.964 | S. cerevisiae deletion strains, locus YDR150W, strain NUM1, hits give low values 1.05 | S. cerevisiae deletion strains, locus YEL061C, strain CIN8, hits give low values 1 | S. cerevisiae deletion strains, locus YGR078C, strain PAC10, hits give low values 1.05 | S. cerevisiae deletion strains, locus YHR030C, strain SLT2, hits give low values 1.14 | S. cerevisiae deletion strains, locus YHR087W, strain rtc3, hits give low values 0.99 | S. cerevisiae deletion strains, locus YJR043C, strain POL32, hits give low values 1.08 | S. cerevisiae deletion strains, locus YJR075W, strain HOC1, hits give low values 1.02 | S. cerevisiae deletion strains, locus YKL190W, strain CNB1, hits give low values 0.997 | S. cerevisiae deletion strains, locus YLR039C, strain RIC1, hits give low values 0.977 | S. cerevisiae deletion strains, locus YLR058C, strain SHM2 (second series), hits give low values 0.996 | S. cerevisiae deletion strains, locus YLR085C, strain ARP6, hits give low values 1.01 | S. cerevisiae deletion strains, locus YLR262C, strain YPT6, hits give low values 0.964 | S. cerevisiae deletion strains, locus YML094W, strain GIM5, hits give low values 0.985 | S. cerevisiae deletion strains, locus YMR219W, strain ESC1, hits give low values 0.99 | S. cerevisiae deletion strains, locus YMR263W, strain SAP30, hits give low values 1.02 | S. cerevisiae deletion strains, locus YNL153C, strain GIM3, hits give low values 1.03 | S. cerevisiae deletion strains, locus YNL298W, strain CLA4 (second series), hits give low values 1.01 | S. cerevisiae deletion strains, locus YNL322C, strain KRE1, hits give low values 1 | S. cerevisiae deletion strains, locus YNR030W, strain Alg12, hits give low values 1.02 | S. cerevisiae deletion strains, locus YPL055C, strain LGE1, hits give low values 0.997 | S. cerevisiae deletion strains, locus YPL241C, strain CIN2, hits give low values 1.01 | S. cerevisiae deletion strains, locus YPR135W, strain CTF4, hits give low values 1.09 | S. cerevisiae strains, strain wild type, hits give low values 1.01
